Results reported in PMC5540273 (PLoS ONE, 2017).

Tests used:
Settings in all cases: concentration: 1 μM, replicates: in singlicate; n = 1
[1] = test system: PRKX
[2] = test system: PRP4
[3] = test system: T1, PYK2
T1 construct: gene PTK2B

[4] = test system: QSK
[5] = test system: RAF1
[6] = test system: RET
[7] = test system: RIOK1
[8] = test system: RIOK2
[9] = test system: RIOK3
[10] = test system: RIPK1
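Also: KINOMEscan kinase panel screen.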

Row | Compound | %Inh [1] | %Inh [2] | %Inh [3] | %Inh [4] | %Inh [5] | %Inh [6] | %Inh [7] | %Inh [8] | %Inh [9] | %Inh [10]
1 | Cc1nnc(-c2ccc(C)c(-c3ccc(C(=O)O)cc3)c2)o1 [GW608005] | 0% | 8% | 0% | 0% | 0% | 2% | 15% | 19% | 0% | 5%
2 | Cl.NS(=O)(=O)c1cccc(Nc2cc(-c3ccc(F)cc3)n[nH]2)c1 [GW824645] | 0% | 0% | 0% | 0% | 10% | 0% | 0% | 0% | 11% | 0%
3 | Fc1cccc(CSc2nnc(-c3ccc4c(c3)CCO4)o2)c1 | 7% | 0% | 8% | 0% | 2% | 0% | 0% | 5% | 8% | 3%
4 | COc1cc(Nc2nccc(N3CCC(NC(=O)C(C)c4ccc(Cl)cc4)C3)n2)cc(OC)c1OC (centres unmarked) [GSK1379757] | 5% | 23% | 10% | 2% | 10% | 7% | 58% | 0% | 54% | 20%
5 | COc1ccc(-c2cc3c(C)nc(N)nc3n([C@H]3CC[C@H](O)CC3)c2=O)cn1 | 0% | 0% | 0% | 0% | 0% | 0% | 0% | 0% | 0% | 0%
6 | Cc1nn2c(=O)cc(N3CCOCC3)nc2n1Cc1cccc(Cl)c1Cl [GSK2342769] | 8% | 15% | 6% | 8% | 15% | 72% | 38% | 36% | 11% | 0%
7 | COc1cc2ncn(-c3cc(OCCCc4ccccc4)c(C(N)=O)s3)c2cc1OC [GSK205189] | 3% | 0% | 5% | 0% | 0% | 0% | 26% | 0% | 12% | 0%
8 | COc1ccc(Nc2nccc(N3CCC(NS(=O)(=O)c4ccc(NC(C)=O)cc4)C3)n2)cc1 (centres unmarked) [GSK1379729] | 2% | 14% | 0% | 11% | 18% | 28% | 38% | 9% | 29% | 28%
9 | O=C(Nc1n[nH]c2nc(-c3ccccc3)c(Br)cc12)C1CC1 [SB-708998] | 0% | 3% | 0% | 0% | 14% | 74% | 35% | 17% | 24% | 48%
10 | Cc1ccc(Oc2ccc(Nc3ncnc4cc[nH]c34)cc2C)cn1 | 2% | 46% | 9% | 13% | 5% | 8% | 100% | 0% | 24% | 0%
11 | COc1ccc(CNC(=O)NC2CCN(c3ccnc(Nc4ccc(F)cc4)n3)C2)cc1 (centres unmarked) [GSK1379706] | 18% | 47% | 1% | 0% | 6% | 21% | 8% | 0% | 0% | 0%
12 | COc1cccc(C2=C(Nc3cccc(C(=O)O)c3)C(=O)NC2=O)c1 [SB-390770] | 7% | 49% | 0% | 0% | 11% | 17% | 14% | 6% | 0% | 0%
13 | CCC(=O)c1c(-c2ccccc2)c2cc(Cl)ccc2c(=O)n1Cc1cc(S(C)(=O)=O)n(CCC(C)(C)O)n1 | 30% | 0% | 0% | 8% | 14% | 14% | 8% | 42% | 0% | 20%
14 | Cc1c(Cn2c(C)nn3c(=O)cc(N4CCO[C@H](C)C4)nc23)cccc1C(F)(F)F [GSK2373690] | 29% | 26% | 1% | 14% | 19% | 6% | 15% | 17% | 27% | 1%
15 | COc1ccc(-c2coc3ccc(-c4nnc(SCc5cccc(C#N)c5)o4)cc23)cc1 | 0% | 18% | 0% | 0% | 14% | 16% | 0% | 5% | 11% | 0%
16 | CCC(=O)c1c(-c2ccccc2)c2cc(Cl)ccc2c(=O)n1Cc1ccc(C(=O)O)cc1 | 0% | 0% | 0% | 0% | 26% | 0% | 6% | 0% | 23% | 0%
17 | O=C1NC(=O)C(c2ccccc2)=C1Nc1cccc(O)c1 [SB-390534] | 0% | 0% | 12% | 9% | 13% | 0% | 0% | 0% | 0% | 0%
18 | COc1cccc(C2=C(N(C)c3ccccc3)C(=O)NC2=O)c1 [SB-334865] | 25% | 41% | 8% | 1% | 12% | 17% | 39% | 0% | 0% | 0%
19 | CCS(=O)(=O)c1ccc(OC)c(Nc2ncc(-c3ccc(F)cc3)o2)c1.Cl [GW591947] | 0% | 16% | 11% | 0% | 9% | 13% | 22% | 0% | 29% | 10%
20 | O=C(NCc1cccs1)c1cc(C(=O)c2c(Cl)cccc2Cl)c[nH]1 [GW823670] | 0% | 0% | 0% | 0% | 0% | 2% | 5% | 0% | 0% | 0%
21 | CCn1c(-c2ccoc2)nc2cnccc21 [SB-733887] | 0% | 58% | 4% | 0% | 21% | 1% | 28% | 0% | 27% | 0%

Row | Compound | %Inh [1] | %Inh [2] | %Inh [3] | %Inh [4] | %Inh [5] | %Inh [6] | %Inh [7] | %Inh [8] | %Inh [9] | %Inh [10]
22 | Nc1n[nH]c2nnc(-c3ccccc3)c(-c3ccccc3)c12 [GW554060] | 18% | 8% | 0% | 0% | 18% | 0% | 32% | 13% | 0% | 0%
23 | COc1cc2ncn(-c3cc(OCc4ccc(S(C)(=O)=O)cc4)c(C(N)=O)s3)c2cc1OC [GW869979] | 0% | 0% | 0% | 27% | 0% | 26% | 0% | 8% | 0% | 18%
24 | Cn1c(=O)c(F)c(Nc2ccc(I)cc2F)c2c(=O)n(OC[C@H](O)CO)cnc21 | 0% | 0% | 17% | 0% | 37% | 11% | 5% | 0% | 23% | 0%
25 | COc1cc2ncn(-c3cc(OCc4ccncc4)c(C(N)=O)s3)c2cc1OC [GSK336313] | 7% | 20% | 0% | 0% | 7% | 4% | 31% | 6% | 12% | 46%
26 | O=c1cc(N2CCOCC2)nc2n(Cc3ccc(F)c(Cl)c3)ccn12 [GSK2297099] | 20% | 17% | 0% | 2% | 54% | 0% | 5% | 18% | 14% | 1%
27 | CCC(=O)c1c(-c2ccccc2)c2cc(Cl)ccc2c(=O)n1Cc1cc(S(C)(=O)=O)n(CC(F)F)n1 | 1% | 6% | 0% | 0% | 6% | 0% | 0% | 13% | 25% | 1%
28 | Nc1nc(-c2ccccc2F)c(-c2ccnc3ccccc23)s1 [GW560459] | 4% | 33% | 0% | 0% | 8% | 0% | 40% | 52% | 25% | 0%
29 | Cc1cccc(-c2cc(-c3c[nH]nc3-c3ccccn3)ccn2)c1 [GW679395] | 12% | 22% | 0% | 3% | 3% | 48% | 6% | 0% | 0% | 0%
30 | COc1cc(Nc2ccnc3ccc(C(F)(F)F)cc23)cc(OC)c1OC [GW577382] | 15% | 27% | 0% | 22% | 20% | 9% | 11% | 15% | 0% | 15%
31 | O=C(Nc1n[nH]c2nc(-c3ccccc3)c(Cl)cc12)C1CC1 [SB-734909] | 0% | 0% | 0% | 38% | 30% | 0% | 7% | 41% | 7% | 55%
32 | COc1cc(Nc2nccc(N3CCC(NC(=O)C4COc5ccccc5O4)C3)n2)cc(OC)c1OC (centres unmarked) [GSK1379761] | 15% | 32% | 18% | 2% | 7% | 2% | 66% | 0% | 43% | 7%
33 | Cc1cccc(-c2nc(Nc3ccc4c(cnn4C)c3)c3ccccc3n2)n1 [GW876731] | 0% | 0% | 0% | 0% | 29% | 4% | 0% | 0% | 0% | 0%
34 | COc1cccc(-n2cnc3c(N)ncnc32)c1 [SKF-97416] | 32% | 0% | 0% | 28% | 0% | 0% | 0% | 22% | 0% | 0%
35 | CCCNC(=O)Nc1ccc(Oc2ncnc3ccn(C)c23)cc1 | 0% | 8% | 3% | 0% | 2% | 8% | 9% | 10% | 14% | 0%
36 | Nc1nccc2scc(-c3ccc4c(c3)CCN4C(=O)Cc3ccccc3)c12 [GSK2576924] | 14% | 13% | 0% | 0% | 5% | 11% | 13% | 6% | 11% | 71%
37 | Nc1n[nH]c2ncc(-c3ccccc3)cc12 [SB-517081] | 0% | 24% | 0% | 1% | 0% | 12% | 6% | 0% | 4% | 0%
38 | FC(F)(F)c1ccc(-c2ncn(CCCN3CCOCC3)c2-c2ccncc2)cc1 [SB-217780] | 14% | 0% | 34% | 0% | 0% | 20% | 47% | 5% | 50% | 0%
39 | CN1C(=O)C(Nc2cc(Cl)c(O)c(Cl)c2)=C(c2ccc(Cl)cc2)C1=O [SB-404321] | 0% | 17% | 1% | 0% | 10% | 0% | 0% | 0% | 0% | 0%
40 | CCS(=O)c1ccc(-c2coc3ccc(-c4nnc(C)o4)cc23)cc1 (centres unmarked) | 0% | 21% | 0% | 0% | 0% | 0% | 0% | 15% | 0% | 1%
41 | COc1cc2nccc(Nc3ccc(OCc4ccc(NC(C)=O)cc4)cc3)c2cc1OC.Cl [GW440135] | 7% | 50% | 26% | 15% | 18% | 11% | 0% | 0% | 0% | 0%
